Screening results: PubChem BioAssay, several laboratories
Rows were chosen to be rich in hits. Some 1.7% of all compounds tested hit in one or more screens of this group.
MRP resist rev: compounds reversing MRP-mediated drug resistance; H69AR cells + 2 uM doxorubicin, CellTiter-Glo, 72 h; differential viability (reversal), % at 10 µM; 85,000 tested, 0.04% active;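 active = viability drop by adding the cancer drug above about 55%, with treated viability meeting a 40% cutoff, limit read from the data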;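 also: viability without doxorubicin minus viability with 2 µM doxorubicin for each compound; larger differential means the compound sensitizes cells more to doxorubicin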
S1P2 antag: antagonists of human S1P2 receptor. AID 736. 97,000 tested, 0.21% active. cell-based S1P2 antagonist assay, inhibition at 5 uM. O95136. inhibition, % at 5 µM; in the data active = inhibition above about 45%;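 also: CRE beta-lactamase reporter cells expressing human S1P2 stimulated with S1P; 0% = agonist at EC80 alone and 100% = agonist plus reference antagonist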
Target sequence (O95136 whole entry, looked up): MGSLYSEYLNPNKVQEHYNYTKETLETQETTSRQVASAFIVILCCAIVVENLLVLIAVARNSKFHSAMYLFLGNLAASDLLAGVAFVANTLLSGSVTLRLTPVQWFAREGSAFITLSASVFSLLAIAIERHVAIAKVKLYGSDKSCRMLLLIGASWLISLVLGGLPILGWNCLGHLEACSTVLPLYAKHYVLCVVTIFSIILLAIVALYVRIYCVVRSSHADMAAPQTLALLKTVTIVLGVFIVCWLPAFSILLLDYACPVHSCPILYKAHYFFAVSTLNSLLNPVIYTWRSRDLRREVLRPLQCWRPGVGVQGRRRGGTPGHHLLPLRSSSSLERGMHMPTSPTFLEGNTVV
S1P2 agonist: activates the human S1P2 receptor. 97,000 tested, 0.46% active. activation, % at 4.5 µM. S1P2-expressing cell line, agonist reporter read-out. O95136; in the data active = activation above about 16%;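 also: 0% = vehicle low control and 100% = maximal reference agonist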
GALR2 agonist: GALR2 (human) receptor agonism; GALR2-expressing cells, agonist activation read-out; activation, % (test concentration not listed); 140,000 tested, 0.48% active; in the data active = activation above about 5%, passing the limit was not always enough;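 also: 0% = vehicle buffer wells and 100% = reference agonist at full effect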
MRP1 act: MRP-1 activation. H69AR cells + doxorubicin, viability rescue, CellTiter-Glo. AID 799. viability increase, % at 10 µM. 140,000 tested, 0.61% active;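 active = viability gain under doxorubicin at or above a set limit, the compound median plus 3 SD, cut at about 4.7% in these data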;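 also: MRP-1 overexpressing cells given doxorubicin 25 µM after compound pretreatment; 18-22 h compound pretreatment then 72 h with doxorubicin before readout; 0% = doxorubicin-only wells and 100% = vehicle-treated cells without doxorubicin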
GALR2 blocker: antagonists of human galanin receptor 2 (GALR2); O43603; GALR2-expressing cells, antagonist mode; inhibition, % at 4 µM; 140,000 tested, 0.39% active; in the data active = inhibition above about 27%;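 also: cells stimulated with galanin 1-16 at roughly its EC80; 0% = agonist challenge control and 100% = basal control without agonist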
Starred values were filed as active, the others as inactive; · = no result shown.

SMILES	MRP resist rev	S1P2 antag	S1P2 agonist	GALR2 agonist	MRP1 act	GALR2 blocker
C=CCn1c(=O)c2c(C)c(C)sc2n2c(Nc3ccc(OC)cc3)nnc12	6	-28	-1	1	7.7*	-8
COc1ccc(/C=C/C(=O)NCc2cn(C)nc2C)cc1COc1ccc(Cl)cc1Br	·	-7	-5	5	3	-7
COc1ccc2cc(-c3cc(C(=O)O)c4ccccc4n3)ccc2c1	·	-10	-3	-3	6.5*	14
CO/N=C(\c1nonc1N)N1CCN(c2ccc(Cl)cc2[N+](=O)[O-])CC1	·	9	-6	-2	0	-7
CCc1cc(=O)oc2c(CN3CCCC3)c(O)c(Cl)cc12	-8	0	9	2	-2	-12
COc1ccc(NS(=O)(=O)c2cc(NC(=O)c3ccco3)ccc2N2CCCCC2)cc1	·	·	·	1	-3	1
Cn1c(CSCc2ccccc2)n[nH]c1=S	·	·	·	-4	0	0
N#Cc1c(-c2ccco2)nc(SCC(=O)Nc2cccc(Cl)c2)[nH]c1=O	8	12	-9	-1	5.5*	-8
COc1ccc(Cl)cc1NC(=O)CSc1nnc(COc2ccccc2)n1N	20	11	-4	-5	7.8*	5
CCCn1c(=N)c(C#N)cc2c(=O)n3ccccc3nc21	·	·	·	0	-3	8
Clc1ccc(CSc2ncn[nH]2)cc1	-2	10	-4	0	5.9*	7
COc1cccc(C2CN(c3ccc(F)cc3F)N=C2c2cccs2)c1OC (configuration not stated)	-1	-50	44*	41*	2	-10
Oc1c(C=C2N=c3ccccc3=N2)sc(=S)n1-c1ccc(F)cc1	·	23	-8	0	9.2*	-1
CN1CCN(c2nc(-c3ccccc3)c3cc(Cl)ccc3n2)CC1	-13	5	25*	18*	-2	14
CCOC(=O)C1=C(O)/C(=C/c2cn(CC(=O)NCC3CCCO3)c3ccccc23)SC1=Nc1ccc(C)cc1 (configuration not stated)	-4	3	-5	1	·	34*
CCCCN1C2CCCC1CC(NC(=O)N(C(C)C)C(C)C)C2 (configuration not stated)	-23	0	-1	-2	·	12
Cc1ccc(N2C(=O)[C@@H]3C(C(=O)C(c4ccccc4)c4ccccc4)=NN[C@@H]3C2=O)cc1	·	·	·	0	3	-8
CCn1c(COc2ccccc2Cl)nnc1SCC(=O)Nc1ncccc1C	·	·	·	0	-2	-8
Cc1nc(=O)c(-c2ccccc2)c(C)n1-c1ccc(S(N)(=O)=O)cc1	9	4	-2	0	6.8*	-2
O=C(/C=C/c1ccc2c(c1)OCO2)NCCSCc1c(Cl)cccc1Cl	·	·	·	0	0	-8
Clc1cccc(N/N=C(\Cc2nc3ccccc3[nH]2)c2ccccc2)c1	·	·	·	0	-5	3
N#C/C(=C\c1ccc(Sc2nc3ccccc3[nH]2)o1)c1ccccc1	23	-22	-3	-2	0	6
O=C(/C=C\c1cccs1)c1c(O)ccc2ccc(=O)oc12	·	·	·	-3	-4	12
CCOC(=O)C(C(=O)Nc1nccs1)C1CCCCC1 (configuration not stated)	14	1	-6	-1	4.7*	11
O=[N+]([O-])c1ccc(O)c(/C=N/n2cnc3ccccc32)c1	·	·	·	-2	5.2*	3
SMILES	MRP resist rev	S1P2 antag	S1P2 agonist	GALR2 agonist	MRP1 act	GALR2 blocker
COc1ccc2c(c1)N(S(=O)(=O)c1ccccc1)CCC2=O	·	·	·	-2	-2	6
Cc1ccc(S(=O)(=O)NCCC(=O)Nc2ccc(C)cc2C(=O)c2ccccc2)cc1	·	·	·	-1	-2	3
N#C/C(=N/Nc1ccccc1F)C(=N)N1CCOCC1	·	-11	-2	-1	8.1*	1
Cc1c(/C=N/n2cnnc2)c2ccccc2n1CCOc1ccc(Cl)cc1	2	-17	-3	2	0	2
COc1ccc(-c2cn(-c3ccc(C)cc3)c(=O)n2CC(=O)Nc2cccc(F)c2)cc1	-8	-19	-5	15*	-2	-20
Cc1ccc(F)cc1NC(=O)C12CC3CC(C1)CC(n1cnc([N+](=O)[O-])n1)(C3)C2	·	-8	-2	-2	-2	0
Cc1ccc(S(=O)(=O)N2CCCC(c3nc(-c4ccc(C)o4)no3)C2)cc1 (configuration not stated)	17	2	0	-1	0	-4
Nc1c(C(=O)NCc2ccco2)c2nc3ccccc3nc2n1CCc1ccccc1F	-17	6	4	7	-5	-13
Cc1cccc(-n2c(N)c(-c3nc4ccccc4n3C)c3nc4ccccc4nc32)c1	·	·	·	0	-2	11
N=C(N)SCc1ccccn1	·	·	·	-1	6.3*	-3
CCN(CC)c1c2c(c(C#N)c3nc4ccccc4n13)CCC2	-10	-36	20*	1	-5	4
O=S1(=O)C=C(Sc2nc3cc(Cl)ccc3o2)c2ccccc21	·	94*	-11	-1	-8	10
Cc1nn(C)c(C)c1NC(=O)CSc1nc(-c2ccccc2Cl)nc2c1cnn2-c1ccccc1	-26	-19	-8	1	-3	2
COc1ccc(NC(=O)C2C(=O)NC3(C)CC2c2ccccc2O3)cc1 (configuration not stated)	18	2	-7	-2	4.9*	-7
COc1cccc(/C=C2/SC(=S)N(CC(=O)Nc3nnc(C)s3)C2=O)c1	·	·	·	-1	8.8*	3
NC(=O)C1(N2CCCCC2)CCN(C(=O)c2cccn3c(=O)c4cc(Cl)ccc4nc23)CC1	11	17	-10	1	5.6*	2
O=C(NCC1CCCO1)C1CC(c2ccc(Cl)c(Cl)c2)=NO1 (configuration not stated)	10	-4	-5	-2	0	0
Cc1ccc(C(=O)Nc2nc(=O)n(C(=O)C3CC3)s2)cc1	·	21	-6	-2	1	4
Nn1c(N2CCCCC2)nc2ccccc21	3	8	-4	-2	-1	1
CCc1ccc(C(=O)COC(=O)CNC(=O)COc2ccccc2)cc1	·	·	·	-1	1	-8
O=C(NCc1ccc(F)cc1)C(=O)Nc1nc(C23CC4CC(CC(C4)C2)C3)cs1	·	·	·	-1	-2	-12
CCC(Sc1nc2ccccc2o1)C(=O)Nc1nnc(C)s1 (configuration not stated)	·	·	·	0	6.4*	-2
Cc1cc(NCCOCCO)n2ncc(-c3ccc(Cl)cc3)c2n1	-10	-42	18*	-1	-4	-7
COc1ncnc2c1oc1nc(CC(C)C)c3c(c12)CCCC3	-3	2	-3	-1	7.2*	-2
CCOc1cc(/C=N/NC(=O)C(=O)NC)cc(Br)c1O	·	·	·	2	2	-8
